Compound activity deposited in PubChem by National Center for Advancing Translational Sciences (NCATS).
In the library only some 19% were active in any assay of this set; here they are far more common.
DT40 TDP1 no CPT: qHTS for Inhibitors of human tyrosyl-DNA phosphodiesterase 1 (TDP1): qHTS in cells in absence of CPT | Potency, µM (series often up to 46.2 µM), actives largely listed as inhibitors | DT40 Tdp1-/- hTDP1 cells, no CPT, ATP luminescence, 48 h | AID 686978, 2013 | 420,000 compounds, 15% hits; also: nearly all actives have a fitted effect of over 55% in size
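Growth of hTDP1-complemented DT40 Tdp1-knockout cells is measured by ATP luminescence after at least 48 hr compound exposure at 37 °C, with DMSO substituting for the 20 nM CPT used in the parallel screen.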
TDP1 cell CPT: growth inhibition of DT40 Tdp1-/-;hTDP1 cells with camptothecin (screen for TDP1 inhibitors). chicken DT40 Tdp1-/-;hTDP1 cells + 20 nM CPT, ATP luminescence, 48 h. Potency, µM (titrated, usually from 46.2 µM), hits mostly inhibitors. 420,000 compounds, 12% hits; also: nearly all actives have a fitted effect of over 55% in size
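Cell growth measured by CellTiter-Glo luminescence after a minimum 48 h, 37 C compound exposure with 20 nM CPT in Tdp1-knockout DT40 cells stably expressing hTDP1, seeded 400/well; qHTS titration format.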
HT1080-NT tox: kills 2HG-producing HT-1080-NT fibrosarcoma cells. HT-1080-NT fibrosarcoma viability, CellTiter-Glo ATP luminescence, 48 h. Potency, µM (titrated, usually from 46.1 µM), actives largely listed as cytotoxic. 360,000 compounds, 1.6% hits;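 also: NT is the 2HG producing partner of a matched IDH1 knockdown line; nearly all actives have a fitted effect of over 55% in size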
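Toxicity toward the 2HG-producing NT line was scored as %Activity, normalised to DMSO and no-cell wells, from CellTiter-Glo luminescence after 48 hours' treatment.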
HT1080 IDH1KD tx: kills HT-1080 cells with IDH1 knockdown. HT-1080 IDH1 knockdown viability, ATP luminescence, 48 h. 360,000 compounds, 2% hits. Potency, µM (series often up to 46.1 µM), most hits filed as cytotoxic
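% activity derives from luminescence (CellTiter-Glo), normalised to DMSO and no-cell wells. HT-1080-IDH1KD cells, 750/well, had 48 h compound exposure at 37 °C.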
IL-1B inflam inh: inhibitors of inflammasome signaling (IL-1 beta secretion). THP-1 LPS/ATP IL-1B secretion, AlphaLISA, 16 h; hits give low values. activity change, % at 57.5 µM. 360,000 compounds, 4.7% hits. AID 743279; in the data active = activity change below about -50%; inconclusive = mostly about -30% to -49%
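Secreted IL-1B measured by AlphaLISA bead assay after 16 h compound exposure of THP-1 cells; compounds (final up to 57.5 uM) added 1 h before LPS (250 ng/mL) and ATP (1.25 mM) stimulation; lower signal means less secretion.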
Hits are given with their value; n = inactive; u = inconclusive; x = no result given; [ ] = remark or other dose. Unless noted, calls follow the shape of the dose curve; as a rule, active = well fitted curve in the direction sought with a large enough effect; inconclusive = small, poorly fitted or top-dose-only effect, or another doubt; inactive = no such curve, though single readings can be large; an effect the other way counts as inactive or inconclusive.

SMILES	DT40 TDP1 no CPT	TDP1 cell CPT	HT1080-NT tox	HT1080 IDH1KD tx	IL-1B inflam inh
O=C(NCC(c1ccco1)N1CCc2ccccc21)c1c(F)cccc1F (stereo unspecified)	n	u	n	n	n
CCN1CCN(S(=O)(=O)c2ccc(Cl)c(C(=O)N(C)Cc3cccs3)c2)CC1	u	u	n[9.24 µM]	n	n
O=C(NCC1CCCO1)c1cn(Cc2ccccc2)nc1-c1ccc(Cl)cc1 (stereo unspecified)	u	n	n	n	n
CC(=O)Nc1cccc(NC(=O)Nc2cccc(F)c2)c1	u	n	n	n	n
COc1ccccc1N1CCN(S(=O)(=O)CCNC(=O)CCc2ccccc2)CC1	16µM	u	n	n	n
Cc1c(CC(=O)NC(C)C)c(=O)oc2cc3c(cc12)CCC(C)(C)O3	u	21µM	n	n	n
O=C(C1=C(O)C(=O)N(CC2CCCO2)C1c1ccc(Cl)cc1Cl)c1ccco1 (stereo unspecified)	u	u	n	n	n
O=C(OCC(O)C(O)C(O)C(SCc1ccccc1)SCc1ccccc1)c1ccccc1 (stereo unspecified)	u	29.1µM	n	u	-72.4
O=C(Nc1cc(C(=O)N2CCN(c3ccccc3O)CC2)ccc1Cl)c1cccs1	u	u	n	n	u
CC(C)N1CC2(CC(c3ccccc3C(F)(F)F)=NO2)CN1C(=O)c1ccco1 (stereo unspecified)	8.2µM	u	n	n	n
NC(=O)N/N=C/c1ccc(-c2cccc(C(F)(F)F)c2)o1	n	n	n	n	n
Cc1c(C(=O)O)cccc1-n1c(C)cc(/C=C(/C#N)C(=O)NCc2ccccc2)c1C	n	n	n	n	n
Cc1ccc(N2C(=O)CC(Sc3nccc(C)n3)C2=O)cc1 (stereo unspecified)	u	u	n	n	n
CC12CC(NC(=O)N1CCc1ccccc1)c1cc(Cl)ccc1O2 (stereo unspecified)	21µM	u	n	n	n
CC(C)(C)c1ccc(OCCC(=O)OCC(=O)NC(=O)NC2CCCC2)cc1	18.4µM	18.4µM	u	u	-86.5
O=C(CSc1nnc2c(n1)[nH]c1ccc(F)cc12)N1CCOCC1	n	n	n	n	n
CCOC(=O)C(C)OC(=O)C1=C(C)NC(=O)NC1c1ccc2c(c1)OCO2 (stereo unspecified)	4.11µM	3.66µM	n	n	n
CCCCn1c(SCC(=O)N2CCN(c3ccccc3)CC2)nc2ccsc2c1=O	u	11.6µM	u	u	n
CC1=C(C(=O)OCCC(C)C)C(c2ccc3c(c2)OCO3)NC(=O)N1 (stereo unspecified)	u	u	n	n	n
CCN(CC)CCN1C(=O)C2C(C(=O)Nc3cc(C)cc(C)c3)C3C=CC2(O3)C1C(=O)NC1CCCCC1 (stereo unspecified)	n	n	n	n	n
O=S(=O)(c1ccccc1)N1CCN(c2cccc(Cl)c2)CC1	n	n	n	n	n
CCOC(=O)[C@]12CCC=C1N(Cc1ccc(Cl)cc1Cl)C(=O)[C@H](CC(=O)NCCCOC)C2	16µM	u	n	n	n
CCOc1ccc(NC(=O)CSc2ncc3c(n2)-c2cc(Cl)ccc2N(C)S3(=O)=O)cc1	n	n	x	x	x
Cc1nc(-c2coc3c(O)c(O)ccc3c2=O)cs1	n[9.04 µM]	n[9.04 µM]	x	x	x
Cc1c(C)n(C)c2ccc(C(=O)NCCCN3CCCC3)cc12	n	n	n	n	n
SMILES	DT40 TDP1 no CPT	TDP1 cell CPT	HT1080-NT tox	HT1080 IDH1KD tx	IL-1B inflam inh
Cc1ccc(-c2csc(N=C(N)N)n2)cc1	u	n	n	u	-61
COc1ccc(C(=O)CSc2nnc(CN3CCCCC3)n2-c2ccc(F)cc2)cc1	13µM	20.6µM	n	n	n
CCN(CC)S(=O)(=O)c1ccc(NC(=O)Nc2cccc(C(F)(F)F)c2)cc1	2.59µM	2.59µM	u	u	-88.8
COC(=O)CSc1nc(C)cc(N2CCOCC2)n1	n	n	n	n	n
O=C1N=C(N2CCOCC2)S/C1=C/c1ccc(-c2ccc(F)cc2)o1	20.6µM	u	n	u	n
CN1c2ccccc2C(O)=C(C(=O)Nc2ccccc2)S1(=O)=O	u	u	n	n	n
CCCCSc1nnc(-c2ccccc2NC(C)=O)c(=O)[nH]1	n	n	n	n	n
O=C(COC(=O)c1cccc(C(=O)OCC(=O)NC2CC2)n1)NC1CC1	n	n	n	n	n
O=C(Nc1nc2c(s1)CCCC2)c1cccc(S(=O)(=O)N2CCCc3ccccc32)c1	23µM	26µM	n	n	n
CS(=O)(=O)Nc1cccc(-c2nc(NCc3ccccc3)c3ccccc3n2)c1	n	u	x	x	x
COc1ccc(CNc2nc(-c3ccc(OC)cc3)cc(C(F)(F)F)n2)cc1	5.8µM	13µM	x	x	x
Cc1ccc(-c2cc(C(=O)Nc3c(C(=O)c4ccc(C)c(F)c4)oc4ccccc34)no2)cc1	n	n	x	x	x
CC(C)c1ccc(CNc2nc(-c3ccco3)nn2S(=O)(=O)c2ccccc2)cc1	u	23.1µM	x	x	x
O=C(NCC(c1ccc2c(c1)OCO2)N1CCOCC1)c1ccc(F)cc1 (stereo unspecified)	n	n	x	x	x
CC(=O)Nc1ccc(S(=O)(=O)N(C)Cc2ccccc2)cc1	n	n	n	n	n
CCN(CC(F)(F)C(F)F)S(=O)(=O)c1ccc(NC(=O)OC)cc1	16.4µM	25.9µM	n	n	n
CSCCC(NS(=O)(=O)c1ccccc1F)C(=O)OCc1ccccc1Cl (stereo unspecified)	n	u	n	n	n
COc1ccc(-c2cc(C(F)F)n3ncc(C(=O)Nc4ccc(C(=O)N5CCOCC5)cc4)c3n2)cc1	3.3µM	10µM	n	n	u
COc1ccc(OC)c2c(/C=C/c3c(C)[nH]c4ccccc34)ccnc12	11.2µM	10µM	x	x	x
O=C(CSc1nc2ccccc2c(=O)n1Cc1ccco1)c1ccccc1	21µM	16µM	n	u	n
Cc1ccc(-c2csc3ncnc(Sc4nnc(CN5CCCCCC5=O)o4)c23)cc1	6.5µM	4.1µM	n	n	-98
Cc1ccc2cccc(OCCOCCOc3ccccc3Br)c2n1	21µM	u	n	n	n
O=C(NCc1ccc(F)cc1)c1cc(C2CCCN(C(=O)C3CCCCC3)C2)on1 (stereo unspecified)	u	26µM	n	n	n
CCc1ccccc1Oc1nc2cc(-c3cccc(OC)c3)sc2c(=O)n1C	n	u	n	n	n
CC(C)(C)c1cn(-c2ccc(Cl)cc2)c(=S)[nH]1	u	u	n	n	n
O=C(/C=C/c1ccco1)Nc1nc(-c2ccccn2)cs1	7.3µM	7.3µM	n	n	n
c1ccc(-c2nc3c4ccccc4ccn3c2CN2CCCCC2)cc1	21µM	u	n	n	-71
Cc1ccnc2ccc(-c3nc4ccccc4o3)cc12	10µM	21µM	n	n	n
O=C(Nc1cccc(C(F)(F)F)c1)c1csc([C@H]2C[C@H](O)[C@@H](CO)O2)n1	u	u	n	n	n
COc1ccc(C(=O)N2CCN(S(=O)(=O)c3ccc(Br)cc3)CC2)cc1	u	18.4µM	n	n	n
